An excerpt weighted towards active compounds, which were near 17% of everything screened.
HT1080 IDH1KD tx – qHTS for induction of synthetic lethality in tumor cells producing 2HG: qHTS for the HT-1080-IDH1KD cell line; HT-1080 IDH1 knockdown viability, ATP luminescence, 48 h; Potency, µM (series often up to 46.1 µM), without a hit: at the top dose activity, negative = toxicity, actives largely listed as cytotoxic; 2% of 360,000 active;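 note: 0% = DMSO wells and -100% = cell-free medium wells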
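Using the IDH1-knockdown HT-1080 line run in the same batch and compound series as the NT line, viability after 48 h at 37 °C was determined by CellTiter-Glo luminescence and expressed as % activity.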
TGFb SMAD3 inh – qHTS for Inhibitors of TGF-b | Potency, µM (top dose mostly 46.1 µM), without a hit: top-dose activity, negative = inhibition, actives largely listed as inhibitors | AID 588855, 2011 | 1.2% of 410,000 active | HepG2 CAGA-GFP TGF-b/SMAD3 reporter, GFP fluorescence, 18 h; TGF-beta stimulated, 500 pg/mL final; note: % is set by controls: 0 for no effect and ±100 for the full control effect; nearly all actives have a fitted effect of over 65% in size
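HEPG2 CAGA-GFP cells (1000/well, DMEM with 1% FBS) were pre-incubated 2 h at 37 degrees C, given compound by pin tool, then stimulated with TGF-beta at 500 pg/mL final for 18 h before per-cell GFP fluorescence imaging.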
HepG2 viability – qHTS for Inhibitors of TGF-b: Cytotox Counterscreen. Potency, µM (series often up to 46.1 µM), inactives show at the highest dose activity change, negative = cytotoxicity, hits mostly cytotoxic. 0.76% of 410,000 active. HepG2 CAGA-GFP viability, ATP luminescence, 18 h
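HepG2 CAGA-GFP cells (1000/well, DMEM with 1% FBS) received compound, then TGF-beta at 500 pg/mL final, and were incubated 18 hours at 37 degrees C. Viability was read by CellTiter-Glo luminescence. Media-only wells were set as complete cell-killing and DMSO as no toxicity.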
TDP1 cell CPT – qHTS for Inhibitors of human tyrosyl-DNA phosphodiesterase 1 (TDP1): qHTS in cells in presence of CPT; chicken DT40 Tdp1-/-;hTDP1 cells + 20 nM CPT, ATP luminescence, 48 h; Potency, µM (top dose mostly 46.2 µM), without a hit: top-dose activity change, negative = growth inhibition, actives largely listed as inhibitors; 12% of 420,000 active; AID 686979, 2013; note: % is set by controls: 0 for no effect and ±100 for the full control effect; nearly all actives have a fitted effect of over 55% in size
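Chicken DT40 Tdp1-/- cells complemented with human TDP1, 400 cells/well, exposed to compounds plus 20 nM camptothecin for at least 48 h at 37 C; viability read as ATP content by CellTiter-Glo luminescence.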
HT1080-NT tox – qHTS for induction of synthetic lethality in tumor cells producing 2HG: qHTS for the HT-1080-NT fibrosarcoma cell line | HT-1080-NT fibrosarcoma viability, CellTiter-Glo ATP luminescence, 48 h | 1.6% of 360,000 active | Potency, µM (doses to about 46.1 µM), without a hit: at the highest dose activity, negative = less viability, hits mostly cytotoxic;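 note: NT is the 2HG producing partner of a matched IDH1 knockdown line; 0% = DMSO-treated cells and -100% = media-only wells without cells; nearly all actives have a fitted effect of over 55% in size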
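HT-1080-NT; 750 cells/well; 5% FBS RPMI; 48 h compound, 37 degrees C; CellTiter-Glo luminescence; curve fitting and curve-class assignment.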
TDP1 cell noCPT – qHTS for Inhibitors of human tyrosyl-DNA phosphodiesterase 1 (TDP1): qHTS in cells in absence of CPT; DT40 Tdp1-/- hTDP1 cells, no CPT, ATP luminescence, 48 h; Potency, µM (series often up to 46.2 µM), inactives show at the highest dose activity change, negative = growth inhibition, actives largely listed as inhibitors; 15% of 420,000 active; AID 686978, 2013; note: % is set by controls: 0 for no effect and ±100 for the full control effect; nearly all actives have a fitted effect of over 55% in size
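Luminescent ATP content (CellTiter-Glo) served as the growth readout. Knockout chicken DT40 cells expressing human TDP1 were exposed to compounds without camptothecin for a minimum 48 hr at 37 °C.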
* hit, by the source's call; u = inconclusive; x = no result shown; [ ] = remark or other dose. Calls come from the whole dose curve; as a rule, active = well fitted curve in the direction sought with a large enough effect; inconclusive = small, poorly fitted or top-dose-only effect, or another doubt; inactive = no such curve, though single readings can be large; an effect the other way counts as inactive or inconclusive. Potency is the fitted concentration of half-maximal effect.

SMILES	HT1080 IDH1KD tx	TGFb SMAD3 inh	HepG2 viability	TDP1 cell CPT	HT1080-NT tox	TDP1 cell noCPT
COc1cccc(N(C(=O)c2snc(C(N)=O)c2N)C(C(=O)NCC2CCCO2)c2cccs2)c1 (stereo unspecified)	1%	20%	-1%	u	-24%	16µM*
O=C(NCCc1c[nH]c2ccccc12)c1cc2sccc2n1Cc1ccccc1	-8%	-30%	-31%	23µM*	-6%	21µM*
COc1ccc(-c2cnc3c(NC=O)cc(-c4ccc(S(C)(=O)=O)cc4)cn23)cc1OC	u	-18%	-20%	2.9µM*	u	2.9µM*
COc1cc2nc(Cl)nc(NC3CCN(Cc4ccccc4)CC3)c2cc1OC	-2%	x	x	7.1µM*	0%	10µM*
CCCCN(CCCC)CCNC(=O)c1cn(CC)c2ccc(S(=O)(=O)N3CCc4ccccc4C3)cc2c1=O	5%	u	-31%	21µM*	0%	23µM*
Cc1ccc2c(c1)cc(CN(Cc1ccco1)S(=O)(=O)c1ccccc1)c1nnnn12	0%	8%	-13%	13µM*	-1%	21µM*
O=c1[nH]c(=O)n(Cc2ccccc2)c2c1C(C(F)(F)F)(C(F)(F)F)N=C(c1ccco1)N2	-19%	-15%	-32%	u	-9%	u
Fc1cccc(Cc2noc(CN3CCC(c4ccncc4)CC3)n2)c1	-24%	-17%	-11%	18µM*	-11%	13µM*
COCC(=O)Nc1ccc(N2CCCC2)c(S(=O)(=O)Nc2ccccc2OC)c1	-2%	-17%	-20%	-18%	-1%	-24%
CCOc1ccc(Br)cc1CNCCSc1nnnn1-c1ccccc1	x	u	-46%	18µM*	x	u
O=C(CSc1n[nH]c(=O)[nH]c1=O)Nc1ccc(Br)cc1Br	-3%	-2%	-3%	-12%	2%[9.24 µM]	11%
O=C(Nc1ccc(N2CCOCC2)c(Cl)c1)c1ccc(Br)o1	-8%	-1%	5%	u	u	11µM*
CCN(CC)CC(C)CNC(=O)C1(O)c2ccccc2NC(=O)N1c1ccc(Cl)c(Cl)c1 (stereo unspecified)	16%	-8%	-24%	6%	13%	3%
CCOC(=O)Cc1ccc(NC(=O)c2ccccc2Br)cc1	3%	-7%	1%	1%	-1%	-1%
COc1ccccc1CNC(=O)C1CCCN(c2nc3ccccc3n3cccc23)C1 (stereo unspecified)	x	-9%	-23%	u	x	13µM*
CC(=O)NC1=C(Nc2ccc(N(C)C)cc2)C(=O)c2ccccc2C1=O	13µM*	-28%	-23%	13µM*	u	u
CC(=O)N1c2c(cc(Br)cc2S(=O)(=O)N2CCN(c3cccc(Cl)c3)CC2)CC1C (stereo unspecified)	x	u	-19%	10µM*	x	9.2µM*
Cc1ccc(C)c(CSc2nnc(C)c(=O)n2N)c1	-2%	-8%	6%	12%	-5%	-4%
COCCCn1cnc2c(c1=O)c1nc3ccccc3nc1n2CCc1ccccc1	16%	0%	-2%	u	5%	18µM*

Screens (PubChem BioAssay)
